PubChem BioAssay (Tox21)
Where “and” joins values, the source holds several entries; their conditions need not be identical. Equal values may be shown once. Results filed as inconclusive are left out. A call without a number means that no potency is given here. A structure can be active in one record and inactive in another. Calls of active or inactive are those of the source. Calls follow the shape of the dose curve; as a rule, active = well fitted curve in the direction sought with a large enough effect in the repeat runs; inconclusive = weak or mixed curves; inactive = no such curve, though single readings can be large; an effect the other way counts as inactive or inconclusive.

System: not listed separately
Experiment: qHTS assay for identifying genotoxic compounds that show differential cytotoxicity against isogenic chicken DT40 cell lines with known DNA damage response pathways - Rad54/Ku70 mutant cell line (AID 743015); also: nearly all actives have a fitted effect of over 60% in size; also: potency is read from the fitted curve at half-maximal effect
Settings: DT40 Rad54/Ku70 mutant viability, CellTiter-Glo, 40 h; series mostly up to 66.8 µM; activity change, negative = cytotoxicity: at the top concentration

Row | SMILES | Potency | activity change, negative = cytotoxicity
1 | CCCCCCOC(C)=O | 61.1 µM (active) | 
2 | CC(=O)[C@@]1(O)CC[C@H]2[C@@H]3CCC4=CC(=O)CC[C@]4(C)[C@H]3CC[C@@]21C | 24.3 µM (active) | 
3 | O=S(=O)(O)c1cc(S(=O)(=O)O)c2c(N=Nc3ccccc3)c(O)ccc2c1 | inactive | 
4 | Clc1ccc(Cl)c(Cl)c1Cl | inactive | 
5 | COC(=O)Nc1nc2ccc(Sc3ccccc3)cc2[nH]1 | 403 nM (active) and 386 nM (active) | 
6 | CN(C)c1cccc(O)c1 |  | -4.28% [at 95.1 µM] (inactive)
7 | CC1=CC[C@H]2C[C@@H]1C2(C)C | inactive | 
8 | COC(=O)c1ccc(C(=O)OC)cc1 | inactive | 
9 | O=[N+]([O-])C(CO)(CO)CO | inactive and 68.6 µM (active) | 
10 | CC(C)(C)C1CCC(O)CC1 (configuration not stated) | inactive | 
11 | c1ccc2[nH]cnc2c1 |  | 1.32% (inactive)
12 | O=C1CCCCC1 | inactive | 
13 | CCCCCCCCCCC=CC1CC(=O)OC1=O (configuration not stated) |  | -13.5% [at 95.1 µM] (inactive)
14 | C=C1CC[C@H](O)CC1=C/C=C1\CCC[C@]2(C)[C@@H]([C@H](C)/C=C/[C@H](C)C(C)C)CC[C@@H]12 | 13.3 µM (active) and 13.6 µM (active) and 27.3 µM (active) | 
15 | CCOC(=O)[C@H](CCc1ccccc1)N[C@@H](C)C(=O)N1Cc2ccccc2C[C@H]1C(=O)O |  | 7.17% (inactive)
16 | CC#C[C@]1(O)CC[C@H]2[C@@H]3CCC4=CC(=O)CCC4=C3[C@@H](c3ccc(N(C)C)cc3)C[C@@]21C | 5.96 µM (active) and 21.7 µM (active) | 
17 | C=C(C)C(=O)OCCC[Si](OC)(OC)OC | inactive | 
18 | CCCCOCCOCCOC(=O)CCCCC(=O)OCCOCCOCCCC | inactive | 

Row | SMILES | Potency | activity change, negative = cytotoxicity
19 | CCCCCCCCCCCCN | inactive and 19.3 µM (active) | 
20 | CCCCC(CC)COC(C)=O (configuration not stated) | inactive | 
21 | O=C(Cl)c1c(Cl)c(Cl)c(C(=O)Cl)c(Cl)c1Cl | inactive | 
22 | O=C(Oc1ccccc1)c1ccc(O)cc1 | inactive | 
23 | O=[N+]([O-])c1cccc(Cl)c1 | inactive | 
24 | O=c1c(-c2ccc(O)cc2)coc2cc(O)ccc12 |  | -1.41% (inactive)
25 | Cc1cc(NS(=O)(=O)c2ccc(N)cc2)no1 | inactive | 
26 | Cc1cc(O)cc(C)c1Cl | inactive | 
27 | Cc1cc(O)c2c(c1)C(=O)c1cc(O)cc(O)c1C2=O | 1.68 µM (active) and 3.06 µM (active) | 
28 | CC1COc2ccccc2N1C(=O)C(Cl)Cl (configuration not stated) | 61 µM (active) and 38.5 µM (active) | 
29 | CCC(=O)O | inactive | 
30 | CC(=O)CCc1ccccc1 | inactive | 
31 | O=S(=O)(Oc1ccc(Cl)cc1Cl)c1ccccc1 |  | -16.3% (inactive)
32 | Cc1ccc(N)c(S(=O)(=O)O)c1 | inactive | 
33 | CCCCC/C=C\C/C=C\CCCCCCCC(=O)OC | 21.7 µM (active) | 
34 | CCOC(=O)/C=C\C(=O)OCC | inactive | 
35 | CC1=C(CC(=O)O)c2cc(F)ccc2/C1=C\c1ccc(S(C)=O)cc1 (configuration not stated) | inactive and 24.3 µM (active) | 
36 | CC(C)NCC(O)COc1cccc2ccccc12 (configuration not stated) | 61.8 µM (active) and inactive | 

System: not listed separately
Experiment: qHTS assay to identify small molecule antagonists of the androgen receptor (AR) signaling pathway - cell viability counter screen (AID 743033; also: nearly all actives have a fitted effect of over 45% in size; also: potency is read from the fitted curve at half-maximal effect)
Settings: AR-bla HEK293 viability, CellTiter-Glo luminescence, 16 h; series mostly up to 58.5 µM; activity change, negative = cytotoxicity: at the top concentration

Row | SMILES | Potency | activity change, negative = cytotoxicity
37 | CC(=O)[C@@]1(O)CC[C@H]2[C@@H]3CCC4=CC(=O)CC[C@]4(C)[C@H]3CC[C@@]21C | inactive | 
38 | CN(C)c1cccc(O)c1 | inactive | 
39 | CC1=CC[C@H]2C[C@@H]1C2(C)C | inactive | 
40 | O=C(c1ccc(O)cc1)c1ccc(O)cc1O | inactive | 
41 | CCCCCCCCCCC=CC1CC(=O)OC1=O (configuration not stated) |  | -5.41% (inactive)
42 | C=C1CC[C@H](O)CC1=C/C=C1\CCC[C@]2(C)[C@@H]([C@H](C)/C=C/[C@H](C)C(C)C)CC[C@@H]12 | inactive and 43.3 µM (active) | 
43 | C=C(C)C(=O)OCCC[Si](OC)(OC)OC | inactive | 
44 | CCCCCCCCCCCCN | inactive and 54.9 µM (active) | 
45 | CCCCC(CC)COC(C)=O (configuration not stated) | inactive | 
46 | O=C(Cl)c1c(Cl)c(Cl)c(C(=O)Cl)c(Cl)c1Cl | inactive | 
47 | O=C(Oc1ccccc1)c1ccc(O)cc1 | inactive | 
48 | Cc1cc(O)c2c(c1)C(=O)c1cc(O)cc(O)c1C2=O | 12 µM (active) and inactive | 
49 | CCC(=O)O | inactive | 
50 | CC(=O)CCc1ccccc1 | inactive | 
51 | O=[N+]([O-])c1cc(N(CCO)CCO)ccc1NCCO | inactive | 
52 | O=S(=O)(Oc1ccc(Cl)cc1Cl)c1ccccc1 | inactive | 
53 | NC(=O)NNc1ccccc1 | inactive | 
54 | CC1=C(CC(=O)O)c2cc(F)ccc2/C1=C\c1ccc(S(C)=O)cc1 (configuration not stated) | inactive | 

Target: Androgen receptor (Homo sapiens) (UniProt P10275)
Sequence (P10275 whole entry, looked up): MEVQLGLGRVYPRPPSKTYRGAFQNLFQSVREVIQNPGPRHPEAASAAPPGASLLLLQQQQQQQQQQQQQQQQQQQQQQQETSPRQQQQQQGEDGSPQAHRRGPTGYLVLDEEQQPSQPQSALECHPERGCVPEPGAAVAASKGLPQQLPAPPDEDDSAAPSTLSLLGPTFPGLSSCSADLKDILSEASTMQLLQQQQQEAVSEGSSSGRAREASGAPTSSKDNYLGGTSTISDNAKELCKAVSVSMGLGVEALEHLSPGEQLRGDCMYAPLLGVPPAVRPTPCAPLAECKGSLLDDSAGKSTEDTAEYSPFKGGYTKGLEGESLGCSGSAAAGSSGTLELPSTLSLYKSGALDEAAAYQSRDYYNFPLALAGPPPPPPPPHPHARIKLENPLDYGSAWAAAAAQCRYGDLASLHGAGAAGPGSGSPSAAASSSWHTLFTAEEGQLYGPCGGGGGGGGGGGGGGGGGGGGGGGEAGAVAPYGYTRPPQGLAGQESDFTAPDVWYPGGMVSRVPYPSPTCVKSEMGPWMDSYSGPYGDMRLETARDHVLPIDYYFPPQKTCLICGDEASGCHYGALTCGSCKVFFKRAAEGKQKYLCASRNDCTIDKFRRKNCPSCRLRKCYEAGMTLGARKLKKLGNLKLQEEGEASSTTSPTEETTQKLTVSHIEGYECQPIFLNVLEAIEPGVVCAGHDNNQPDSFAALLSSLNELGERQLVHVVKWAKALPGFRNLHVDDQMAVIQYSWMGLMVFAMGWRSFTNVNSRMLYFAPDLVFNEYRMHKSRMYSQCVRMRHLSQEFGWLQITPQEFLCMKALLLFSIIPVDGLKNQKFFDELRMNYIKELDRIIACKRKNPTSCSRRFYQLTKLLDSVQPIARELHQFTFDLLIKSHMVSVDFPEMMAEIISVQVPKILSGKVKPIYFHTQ
Experiment: qHTS assay to identify small molecule agonists of the androgen receptor (AR) signaling pathway using the MDA cell line (AID 743040; also: nearly all actives have a fitted effect of over 20% in size)
Settings: MDA-kb2 AR-luc cells, MMTV luciferase, 16 h, stronger effect = higher value; series mostly up to 70.3 µM; activity change: at the top concentration
Summary of the method: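 Stable MMTV-luciferase reporter in MDA-kb2 cells; note the promoter carries GR as well as AR response elements. 16 h compound treatment, 37C, 0% CO2; ONE-Glo luminescence endpoint.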

Row | SMILES | outcome | activity change
55 | O=C1CCCCC1 | inactive | 
56 | O=c1c(-c2ccc(O)cc2)coc2cc(O)ccc12 |  | 20.2% (inactive)
57 | O=[N+]([O-])c1cc(N(CCO)CCO)ccc1NCCO | inactive | 

System: not listed separately
Experiment: qHTS assay to identify small molecule antagonists of the androgen receptor (AR) signaling pathway using the MDA cell line - cell viability counter screen (AID 743041; also: nearly all actives have a fitted effect of over 45% in size; also: potency is read from the fitted curve at half-maximal effect)
Settings: MDA-kb2 viability, CellTiter-Fluor, 16 h, cells co-treated with R1881 androgen agonist; series mostly up to 70.3 µM; viability change, negative = cytotoxic: at the top concentration
Summary of the method: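 Using the breast carcinoma line MDA-kb2 AR-luc, test chemicals were co-incubated with R1881 for 16 h; CellTiter-Fluor reagent, added at 15.5 h, provided a fluorescence measure of live cells.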

Row | SMILES | Potency | viability change, negative = cytotoxic
58 | CCCCCCOC(C)=O | inactive | 
59 | CC(=O)[C@@]1(O)CC[C@H]2[C@@H]3CCC4=CC(=O)CC[C@]4(C)[C@H]3CC[C@@]21C | inactive | 
60 | O=S(=O)(O)c1cc(S(=O)(=O)O)c2c(N=Nc3ccccc3)c(O)ccc2c1 | 27.4 µM (active) and 38.6 µM (active) | 
61 | Clc1ccc(Cl)c(Cl)c1Cl | inactive | 
62 | COC(=O)Nc1nc2ccc(Sc3ccccc3)cc2[nH]1 | inactive | 
63 | CN(C)c1cccc(O)c1 | inactive | 
64 | CC1=CC[C@H]2C[C@@H]1C2(C)C | inactive | 
65 | COC(=O)c1ccc(C(=O)OC)cc1 | inactive | 
66 | O=[N+]([O-])C(CO)(CO)CO | inactive | 
67 | CC(C)(C)C1CCC(O)CC1 (configuration not stated) | inactive | 
68 | O=C(c1ccc(O)cc1)c1ccc(O)cc1O | inactive | 
69 | c1ccc2[nH]cnc2c1 | inactive | 
70 | O=C1CCCCC1 | inactive | 
71 | CCCCCCCCCCC=CC1CC(=O)OC1=O (configuration not stated) | inactive | 
72 | C=C1CC[C@H](O)CC1=C/C=C1\CCC[C@]2(C)[C@@H]([C@H](C)/C=C/[C@H](C)C(C)C)CC[C@@H]12 | inactive | 
73 | CCOC(=O)[C@H](CCc1ccccc1)N[C@@H](C)C(=O)N1Cc2ccccc2C[C@H]1C(=O)O | inactive | 
74 | C=C(C)C(=O)OCCC[Si](OC)(OC)OC | inactive | 
75 | CCCCOCCOCCOC(=O)CCCCC(=O)OCCOCCOCCCC | inactive | 

Row | SMILES | Potency | viability change, negative = cytotoxic
76 | CCCCC(CC)COC(C)=O (configuration not stated) | inactive | 
77 | O=C(Cl)c1c(Cl)c(Cl)c(C(=O)Cl)c(Cl)c1Cl | inactive | 
78 | O=C(Oc1ccccc1)c1ccc(O)cc1 | inactive | 
79 | O=[N+]([O-])c1cccc(Cl)c1 | inactive | 
80 | O=c1c(-c2ccc(O)cc2)coc2cc(O)ccc12 |  | -2.97% (inactive)
81 | Cc1cc(NS(=O)(=O)c2ccc(N)cc2)no1 | inactive | 
82 | Cc1cc(O)cc(C)c1Cl | inactive | 
83 | Cc1cc(O)c2c(c1)C(=O)c1cc(O)cc(O)c1C2=O | inactive | 
84 | CCC(=O)O | inactive | 
85 | CC(=O)CCc1ccccc1 | inactive | 
86 | O=S(=O)(Oc1ccc(Cl)cc1Cl)c1ccccc1 | inactive | 
87 | Cc1ccc(N)c(S(=O)(=O)O)c1 | inactive | 
88 | NC(=O)NNc1ccccc1 | inactive | 
89 | CCCCC/C=C\C/C=C\CCCCCCCC(=O)OC | inactive | 
90 | CCOC(=O)/C=C\C(=O)OCC | inactive | 
91 | CC1=C(CC(=O)O)c2cc(F)ccc2/C1=C\c1ccc(S(C)=O)cc1 (configuration not stated) | inactive | 
92 | CC(C)NCC(O)COc1cccc2ccccc12 (configuration not stated) | inactive | 
